# From PubChem BioAssay
# Shown are actives, neighbours in structure and some others; about 3.5% of the full set was active somewhere.
# Pf apPOL inh – Pf-apPOL inhibitors, biochemical, fluorescence; AID 1794808, 2022; actives 0.25% (n = 210,000); Recombinant Pf-apPOL, molecular beacon fluorescence, 1.5 h; inhibition, % at 10 µM; Plasmodium falciparum apicoplast DNA polymerase (apPOL)
# mHTT-CaM PPI inh – mutant huntingtin-calmodulin interaction inhibitors – biochemical, AlphaScreen, primary screen | P42858 | AlphaScreen His-mHTT/GST-CaM binding, luminescence | inhibition, % at 15 µM | actives 3.6% (n = 190,000) | AID 1671202, 2021;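 further: 0% = both proteins with DMSO and 100% = one protein alone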
# * marks the source's active call; other numbers are inactive results; i = inactive; . = no result shown; + = active, no number. No stated cut-off is given here; in the data, active means inhibition above about 50%; inactive means the rest.
SMILES,Pf apPOL inh,mHTT-CaM PPI inh
CC1CCCCN1S(=O)(=O)c1ccc(C(=O)Nc2nc3c(s2)Cc2ccccc2-3)cc1 (centres undefined),-5.0,21.0
CCOC1=NN(c2ccc([N+](=O)[O-])cc2)C(=O)/C1=C\c1ccccc1C(F)(F)F,-2.6,62.0*
C=CCCC(=O)NCC1(CO)CC1,-3.4,-11.3
O=C(Nc1cccc(Cl)c1)N1CCn2cccc2C1Cc1ccccc1 (centres undefined),0.7,91.7*
CCCN1C(=O)/C(=C\c2nc3ccccc3c(=O)n2-c2ccccc2OC)c2ccccc21,0.8,56.0*
CCOC(=O)c1c(NC(=O)C2CCC2)sc2c1CCCC2,-4.0,-21.9
COc1ccc(C2C=C(c3cccc(NC(C)=O)c3)Nc3ncnn32)c(OC)c1 (centres undefined),83.0*,4.0
Cc1ccc(S(=O)(=O)NC(CN2CCCCC2)=NCCNS(=O)(=O)c2ccccc2)cc1,-0.4,10.0
Cc1ccc(-n2[nH]c(=O)c(C=c3c(C)c(C#N)c4nc5ccccc5n4c3=O)c2O)cc1Cl,3.3,51.0*
CCOc1ccc(-n2cc(C(=O)OC3CCOC3=O)c3ccccc3c2=O)cc1 (centres undefined),1.7,5.2
COc1cc(C2CC(=O)Nc3n[nH]c(C)c32)ccc1OCc1cccc(C)c1 (centres undefined),-2.7,20.4
CSc1cccc(NC(=O)N2CCc3c(c(-c4nc(C5CC5)no4)nn3C)C2)c1,-6.4,52.1*
CCC1Oc2ccc(NC(=O)Cc3ccccc3)cc2CN(C(C)C)C1=O (centres undefined),-5.8,5.5
Cc1oc2ccn(Cc3ccc(F)cc3)c(=O)c2c1C(=O)NC(C)C,-5.4,80.4*
CC(=O)Nc1c(C)ccc(CNC(=O)CSc2nc(-c3ccccc3)cs2)c1C,0.5,2.0
COc1ccc(-c2csc(Nc3ccc(C)c(Cl)c3)n2)cc1F,-0.8,88.2*
Cc1cc(C)nc(SCC(=O)NCc2ccco2)n1,1.4,-6.5
Cn1cc2c3c(cccc31)CN(C(=O)c1cccc(Cl)c1)CC2,-7.5,72.9*
N#CC1=C(N)OC2=C(C(=O)CC(c3ccccc3)C2)C1c1ccsc1 (centres undefined),1.4,5.7
O=C(COc1ccc(Cl)cc1Cl)Nc1nnc(COc2ccccc2)o1,-260.3,97.3*
c1ccc(CN2CCCC(c3n[nH]c(C4CC4)n3)C2)nc1 (centres undefined),-19.9,95.3*
CN1C(=O)c2cccnc2Sc2cc(NC(=O)c3cccc(Cl)c3)ccc21,-3.8,8.8
O=C(Nc1ccccc1C(=O)N1CCCCC1)c1ccccc1Cl,-5.0,-1.1
CCOc1nc(NCCN2CCOCC2)nc(Nc2ccc(I)cc2)n1,6.0,57.0*
COc1ccc2c(c1)c(=O)oc1cc3occ(-c4ccc(Cl)cc4)c3cc12,1.2,5.0
SMILES,Pf apPOL inh,mHTT-CaM PPI inh
COC(=O)c1cc(OC)c(OC)cc1NC(=O)c1cc2cccc(OC)c2o1,-4.5,-12.9
CC(CCC(=O)N=Nc1c(O)[nH]c2c(Cl)cc(Cl)cc12)C1CCC2C3C(O)CC4CC(O)CCC4(C)C3CCC12C (centres undefined),0.1,66.9*
O=C(O)c1nnn(-c2cccc(F)c2)c1C(F)(F)F,5.2,-1.4
CC(=O)NC1=NN(C(C)=O)C(C)(c2ccc(F)cc2)S1 (centres undefined),5.2,0.0
CCOc1ccc(-c2[nH]ncc2Oc2ccccc2)c(O)c1,-4.1,39.0
O=S(=O)(c1ccccc1Br)N(Cc1ccsc1)Cc1ccccn1,-2.9,-24.4
CCOC(=O)c1cccc(NC(=O)N2CCC3(CC2)Nc2ccccc2-n2cccc23)c1,-5.3,65.7*
Cc1ccc(CN2CCc3ccccc3C2)o1,-0.7,-3.5
Cc1ccccc1NS(=O)(=O)c1cccs1,1.6,0.3
O=C(Nc1ccc(F)cc1)N1CC2CCCN2c2ccccc21 (centres undefined),3.5,13.9
Cc1cc(C)n(-c2ccnc(NCc3ccc(Br)cc3)n2)n1,-2.0,-15.2
COc1cccc(OCCOc2ccc(C)cc2[N+](=O)[O-])c1,-6.9,-22.6
CC(C)(C1=CC(=O)c2ccccc2C1=O)C1OCC2(CO1)CC1C=CC2C1 (centres undefined),.,53.1*
O=C(Nc1ccc([N+](=O)[O-])cc1O)C1C2CC/C=C\CCC21 (centres undefined),92.9*,39.8
CCc1ccc(-c2nc(-c3ccc(-n4ccnc4)nc3)no2)cc1,0.7,-9.5
CCCC1c2ccc(C)n2CCN1C(=O)Nc1ccc(Cl)cc1 (centres undefined),-3.8,50.5*
COc1cc(OC)c(NC(=O)CCCc2ccccc2)cc1Cl,1.5,-8.8
O=S(=O)(c1ccccc1)c1nc(-c2ccccc2)oc1N1CCOCC1,-2.9,1.0
COc1ccc(CCC(C)NCc2ccccc2OC)cc1 (centres undefined),-1.9,-10.5
c1ccc(CN2CCc3nc(Nc4ccc5c(c4)OCCO5)ncc3C2)cc1,-3.7,31.8
COc1cccc(NC2=C(N3CCCC3)C(=O)c3ccccc3C2=O)c1,0.1,100.2*
O=C(NC(NCC1CCCO1)C(Cl)(Cl)Cl)c1ccco1 (centres undefined),97.2*,-1.0
O=C(NCCc1c[nH]c2ccccc12)c1ccc2c(c1)NC(=O)C1CCCCN21 (centres undefined),-2.0,49.7
CCCCOc1ccc2c(c1)C(=O)c1cc(OCCCC)ccc1-2,-3.1,7.3
O=C(NCc1ccccc1)O[C@@H]1C[C@H]2C[C@@H]1[C@H]1CCCCN1C2,-3.2,17.8
SMILES,Pf apPOL inh,mHTT-CaM PPI inh
N#C/C(=C\c1cccn1-c1ccc(S(N)(=O)=O)cc1)c1nc2ncc(Br)cc2[nH]1,-2.1,38.0
CN1C/C(=C/c2ccco2)C(=O)/C(=C/c2ccco2)C1,.,30.1
CCCSc1nnc2c(n1)OC(c1ccco1)Nc1ccc(Br)cc1-2 (centres undefined),-7.3,53.0*
N#C/C(=C\c1ccc(O)cc1O)c1nc2ccccc2[nH]1,-0.1,72.3*
C=CCn1c(=O)[nH]c2cc(C(=O)NCCc3ccc(OC)c(OC)c3)ccc2c1=O,-0.9,-5.0
O=C1/C(=C/c2ccc([N+](=O)[O-])cc2)C=C(c2ccccc2)N1c1ccccc1,-4.5,4.0
O=C(Cc1ccccc1)Nc1ncc(S(=O)(=O)c2ccc([N+](=O)[O-])cc2)s1,-3.5,0.6
O=C(c1cc2sc(Br)cc2n1CC1CCCCO1)N1CCCC1 (centres undefined),-13.1,70.3*
Cc1cccc(C)c1NC1=NC(=S)N(c2cccc(O)c2)C12CCC(C(C)(C)C)CC2 (centres undefined),-117.0,56.5*
COc1ccc(NC(=O)Nc2nc(-c3ccccc3)c(C(C)=O)s2)cc1OC,-4.0,-9.4
COc1ccc(C=Cc2nc(-c3ccc(=O)[nH]c3)no2)cc1,2.2,-8.5
CCS(=O)(=O)Nc1ccc(C2(C(=O)NCc3cc(F)cc(F)c3)CCCCC2)cc1,-2.7,-8.2
Cn1cc2c3c(cccc31)CN(C(=O)Cc1ccc(Cl)cc1)CC2,-1.1,26.9
Cn1c(CCNC(=O)c2cccs2)nc2cccnc21,-9.8,-10.6
CC1=C(C#N)C(=O)NC(=O)/C1=C\c1ccc(-c2cc([N+](=O)[O-])ccc2Cl)o1,12.1,1.0
CCc1nc2c(NC(=O)CC3CCCCC3)cccn2n1,-3.9,-0.4
CCn1cc2c3c(cccc31)CN(C(=O)CCc1ccc(OC)cc1)CC2,-4.2,58.5*
COc1ccc(C(=O)O/N=C2\C=C(C(C)C)C(=O)C=C2C)cc1Br,2.7,+
COc1cccc2cc(C(=O)N3CCc4nc(NC(=O)C5CCCO5)sc4C3)oc12 (centres undefined),-2.8,25.0
COc1cccc(/C=C2\CS/C(=C\c3cccc(OC)c3OC)C2=O)c1OC,-4.0,53.0*
O=C(c1ccc2nc(N3C(=O)c4ccccc4C3=O)sc2c1)N1CCN(c2ccccn2)CC1,-1.4,14.2
